Experimental data: PubChem BioAssay;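 active means inhibition at or above 50% at 10 µM; inactive means inhibition below 50%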

test: blockers of RIG-like receptor reporter activation – cell-based, Sendai virus stimulus, luciferase, 10K MLSCN set, TLR/RLR signaling modifier project, primary screen (AID 602276); conditions: HEK293 RL24 IRF3 luciferase reporter, at 10 µM, active compounds read high;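 further: firefly luciferase from ISG56 promoter only with Renilla not read in this screen; 0% = Sendai virus plus DMSO and 100% = medium plus DMSO without virus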

inhibition, inactive:
CCOc1cccc(-c2nnc3n2N=C(c2cc(OC)ccc2OC)CS3)c1 19.6%, COc1ccc2ccccc2c1CN1CCCC(CO)C1 (stereo not given) 16%, Cc1cc(NC(c2cccnc2)c2c(C)[nH]c3ccccc23)no1 (stereo not given) 17.8%, CC(NC(=O)c1ccc2c(c1)OCO2)C(c1cccs1)N1CCOCC1 (stereo not given) 12.6%, COCCn1nnnc1C(c1cc2ccc(OC)cc2[nH]c1=O)N1CCc2ccccc2C1 (stereo not given) 29.3%, O=C1c2ccccc2C(=O)N1CCN1CCCCC1 -8.79%, COc1ccc(S(=O)(=O)Cc2ccc(C(=O)N3CCN(c4ccccc4)CC3)o2)cc1 -7.36%, Cc1ccccc1C(=O)NC1CCN(Cc2nnnn2Cc2ccccc2)CC1 7.81%, O=C(O)Cn1cc(C(=O)c2ccco2)c2ccccc21 0.251%, CCOc1ccc2oc(-c3ccccc3)c(C(=O)N3CCN(CCO)CC3)c2c1 15.9%, O=C(NC1CCCCC1)N(Cc1ccc(F)cc1)Cc1nc2ccccc2c(=O)[nH]1 21%, O=C(NC1CCCCCC1)C1CCCN(S(=O)(=O)c2cccs2)C1 (stereo not given) -10.9%, Cc1cc(C(=O)Nc2sc3c(c2C#N)CCCCC3)cs1 -33.9%, CC(=O)Nc1ccc(S(=O)(=O)N(C2=NCC(C)S2)c2ccccc2)cc1 (stereo not given) 11.6%, CC(=O)N1CCN(S(=O)(=O)c2ccc(S(=O)(=O)NC3CC3)cc2)CC1 18.5%, CN(C)S(=O)(=O)N1CCN(c2cccc(Cl)c2)CC1 10.3%, CCCC(=O)Nc1cc(-c2nnc(OC)c3ccccc23)ccc1N1CCOCC1 22.9%, CCOc1ccccc1-n1c(SCC(=O)NCc2ccco2)nnc1-c1ccncc1 7.96%, CC(C)c1ccc(C(O)c2cnc(C(C)C)n2C)cc1 (stereo not given) -10.5%, Cc1cccc(N2CCN(Cc3c(C)n(C)n(-c4ccccc4)c3=O)CC2)c1C 13.4%, Cc1ccc2c(c1)sc1ncc(NC(=O)c3ccccc3)c(=O)n12 -16.1%, COc1ccc(CCNc2oc(-c3ccccc3OC)nc2C#N)cc1 -0.337%, N#CCCN(Cc1cccnc1)C(=O)Nc1ccc(Cl)c(Cl)c1 15.4%, CC(=O)N1CCc2cc(S(=O)(=O)CCC(=O)Nc3cccc(F)c3)ccc21 7.41%, CC(=O)NCc1cccc(CNC(C)=O)n1 12%, CCOc1ccccc1-n1nnnc1SCC(=O)Nc1cc2oc3ccccc3c2cc1OC -7.46%, CC(=O)Nc1ccccc1OCc1nnc(-c2cccs2)o1 -27%, O=C1c2ccccc2C(Nc2ccc(F)cc2F)N1CCN1CCOCC1 (stereo not given) 13.8%, CNc1ccc(C(O)(C(F)(F)F)C(F)(F)F)cc1C(O)(C(F)(F)F)C(F)(F)F 12.6%, Cc1nnc(SC(=O)N2c3ccccc3Sc3ccccc32)s1 5.05%, C=CCn1c(=O)c2ccccc2n2c(SC(C)C(=O)Nc3nc(-c4ccccc4)cs3)nnc12 (stereo not given) 10.9%, CC(=O)Nc1cc(NC(C)=O)cc(C(=O)OCC(=O)N2CC(C)OC(C)C2)c1 (stereo not given) 6%, COc1ccc(C2CC(c3ccc(C)cc3)Nc3ncnn32)cc1 (stereo not given) 7.28%, O=C(Nc1ccc2c(c1)OCCO2)NC1CCCCC1 -28.7%, CCc1cccc(NC(=O)Cn2cc3c(n2)CCCC3)c1 13.7%, N#Cc1cnn(Cc2ccc(Cl)cc2)c1N 7.9%, O=C(NCCCNC1CCCCC1)c1ccc(/C=N/O)nc1 7.85%, CCCCOc1ccc(-c2ncc(C(=O)OCC)c(N)n2)cc1 0.257%, CCOP(=O)(c1ccc(N(C)C)cc1)C(O)c1c(Cl)cccc1Cl (stereo not given) 12.4%, Cc1c(NC(=O)c2nn(C)c(=O)c3ccccc23)c(=O)n(-c2ccccc2)n1C 0.784%
